Results as given in PubChem BioAssay (NCI).
This is part of a sample that, as a whole, favours compounds with a hit. Of some 83,000 tested, about 20% had one in any assay.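 Values shown are percent growth following 48 h exposure of cells in 96-well plates to a single concentration of compound; below 10 was considered active.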 The source made the active and inactive calls.

What follows are compounds tested on MDA-MB-231 breast (assay: NCI-60 one-dose screen, 48 h (100 = growth as untreated, 0 = no growth, -100 = all killed)). Conditions: 10 µM unless noted.

| SMILES | growth |
| --- | --- |
| Nc1ccc(CCCCc2ccccc2)c(Cl)c1 | 91.2% (inactive) |
| Nc1ccc(S(=O)(=O)Nc2ccsc2-c2nc(-c3ccccc3)no2)cc1 | 61.8% (inactive) |
| C=C(CNCCc1ccc(O)cc1)[C@@H]1CC[C@]2(COC3CCCCO3)CC[C@]3(C)[C@H](CC[C@@H]4[C@@]5(C)CCC(NCCO)C(C)(C)[C@@H]5CC[C@]43C)[C@@H]12 (some centres undefined) | -94.3% (active) |
| OC(COc1cccc2ccccc12)CN1CCN(c2ccccc2)CC1 (centres undefined) | 96.1% (inactive) |
| Cc1[nH]c(-c2nc3ccccc3[nH]2)c(C)c1C(=O)N1CCc2sccc2C1 | 85.9% (inactive) |
| CC(C)n1nc(C#Cc2cccc(NC(=O)c3cccc(C(F)(F)F)c3)c2)c2c(N)ncnc21 | -81.9% (active) |
| Cc1cc(NS(=O)(=O)c2ccccc2)c(OS(=O)(=O)c2ccccc2)cc1C | 101% (inactive) |
| OCCCCc1nccc2c1[nH]c1ccccc12 | 94.8% (inactive) |
| C=C(C)[C@@H]1CC[C@]2(CNCCO)CC[C@]3(C)[C@H](CC[C@@H]4[C@@]5(C)CCC(N)[C@@](C)(CO)[C@@H]5CC[C@]43C)[C@@H]12 (some centres undefined) | -68.4% (active) |
| OC(c1cccc(OCc2ccccc2)c1)c1nnc(-c2ccccc2)o1 (centres undefined) | 89.9% (inactive) |
| Cl.[Pt].[c-]1ccccc1-c1ccccn1.c1ccc(P(c2ccccc2)C([PH+](c2ccccc2)c2ccccc2)[PH+](c2ccccc2)c2ccccc2)cc1 | -8.43% (active) |
| COc1cc2c(c(OC)c1OC)C(=O)/C(=C/c1cc(C)c(O)c(C)c1)S2 | 37.7% (inactive) |
| O=C(Nc1ccccn1)[C@H](O)[C@@H](O)C(=O)N1CCOCC1 | 100% (inactive) |
| CC(C)(C)N1CC(OC(N)=O)C1 | 97.7% (inactive) |
| O=C(NC1CCOCC1)c1ccc2c(c1)CN(c1ncc(Cc3cccc(-n4cccn4)c3)s1)CC2 | 37.1% (inactive) |
| CN1C[C@@H](c2ccc(Cl)cc2)[C@]2(NC(=S)N(c3ccc(F)c(Cl)c3)C2=O)[C@@]12C(=O)NC1C=CC(Cl)=C[C@H]12 (some centres undefined) | 31.6% (inactive) |
| CCCN1CCN(c2ccc3nc(-c4ccc5nc(-c6ccc(OCC)c(OCC)c6)[nH]c5c4)[nH]c3c2)CC1 | -80.2% (active) |
| NC(=S)c1csc(CCNC(=O)c2ccccc2)n1 | 107% (inactive) |
| CCN(CCO)CC(=O)c1cc(Cl)cc(Cl)c1Cl | 103% (inactive) |
| C=CC(=O)Nc1cccc(C)c1Nc1cc(-c2cccnc2Cc2c(C)c(OC)cc(OC)c2C)ncn1 | 21.4% (inactive) |

| SMILES | growth |
| --- | --- |
| N#Cc1c(NC(=O)c2ccccc2I)sc2c1CCCC2 | 54.7% (inactive) |
| C#CC[C@H](N)C(=O)O | 99.1% [20 µM] (inactive) |
| COc1ccc(-n2ncn(CCCCCCn3cnn(-c4ccc(OC)cc4)c3=O)c2=O)cc1 | 87.4% (inactive) |
| CC(C)OC(=O)OCOP(=O)(OCOC(=O)OC(C)C)C1CCCN(O)C1=O (centres undefined) | 21.8% (inactive) |
| O=C(/C=C/C12c3ccccc3C(c3ccccc31)C1C(=O)N(c3ccc(Cl)cc3)C(=O)C12)c1ccccn1 (centres undefined) | -16% (active) |
| Cc1ccc(S(=O)(=O)N(CC[C@@H]2C[C@H]2c2cc3ccccc3o2)C(=O)NC2CCCCC2)cc1 | 90.1% (inactive) |
| COc1cc2c(cc1OC)-c1ccc3cc4c(cc3c1N(CCCN1CCCCC1)C2)OCO4 | 34.4% (inactive) |
| COc1cc2cc(Oc3ccc(NC(=O)Nc4cc(C(F)(F)F)cc(C(F)(F)F)c4)cc3)c(C)nc2cc1OCCN1CCCCC1 | -97.3% (active) |
| CCN(CC)CCOC(=O)Nc1ccccc1Cl | 115% (inactive) |
| COc1cc(CNC(=O)/C=C/C=C/c2ccc3c(c2)OCO3)ccc1OCc1cn(-c2ccc(Cl)c(Cl)c2)nn1 | 5.5% (active) |
| N#C/C=C(\c1ccc([N+](=O)[O-])cc1)n1nnc2cc(Cl)c(Cl)cc21 | 2.77% (active) |
| CNC(=O)c1c(NC(=O)c2ccc(C(C)(C)C)cc2)sc2c1CCC(=O)C2 | -20.5% (active) |
| CCCCOc1ccc(NC(=O)n2nc(N=NN(C)C)c3ccc(Cl)cc32)cc1 | 104% (inactive) |
| CC[C@@H](C[C@H](CCO)c1ccccc1)c1cc2ccccc2o1 | 98% (inactive) |
| N=c1ccn2c(n1)OC1C(O)C(CO)OC12 (centres undefined) | 91.7% (inactive) |
| Cc1cc(N2CCCCC2)nc(N(CCNc2ccnc3cc(Cl)ccc23)Cc2ccccn2)n1 | 49.6% (inactive) |
| CCOc1ccc2nc(-c3cccc(OCC(=O)NC(C)C)c3)nc(Nc3ccc(-c4cn[nH]c4)cc3)c2c1 | 2.7% (active) |
| C=C1C(=O)O[C@H]2[C@H]1CC/C(Cn1cc(CNCCc3c[nH]c4ccc(Cl)cc34)nn1)=C\CC[C@@]1(C)O[C@@H]21 | 59.7% (inactive) |
| CS(=O)(=O)c1ccc(-c2nc3cc(Cl)ccc3n2CC(=O)N/N=C/c2ccc(Cl)cc2)cc1 | 48.9% (inactive) |
